PubChem BioAssay (NCATS)
Inconclusive results are not listed. Active and inactive are the calls of the source. The call rests on the fitted dose curve; in most records, active means well fitted curve in the direction sought with a large enough effect; inconclusive means small, poorly fitted or top-dose-only effect, or another doubt; inactive means no such curve, though single readings can be large; an effect the other way counts as inactive or inconclusive.

Tests used:
HEK293 = assay: Cytotoxic Profiling of Annotated Libraries Using Quantitative High-Throughput Screening (AID 1296008); details: Five cell lines viability, CellTiter-Glo ATP luminescence, 48-72 h; max response: stronger effect = lower value; further: nearly all actives have a fitted effect of over 60% in size
Summary of the method: (§1)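 Cytotoxicity was measured as CellTiter-Glo ATP luminescence, read after 10 min at room temperature. Compound treatment of the cells lasted 48 or 72 hr at 37 degrees Celsius in a qHTS format.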

HaCat = assay: as above; details: Five cell lines viability, CellTiter-Glo ATP luminescence, 48-72 h; max response: stronger effect = lower value
Summary of the method: as §1

KB-3-1 = assay: as above; details: Five cell lines viability, CellTiter-Glo ATP luminescence, 48-72 h; max response: stronger effect = lower value
Summary of the method: as §1

NIH3T3 = assay: as above; details: Five cell lines viability, CellTiter-Glo ATP luminescence, 48-72 h; max response: stronger effect = lower value
Summary of the method: as §1

C33A = assay: Primary qHTS to identify gynecologic anti-cancer compounds using libraries of approved drugs and bioactive compounds (AID 1345084); details: Gynecologic cancer cell panel viability, ATPlite luminescence, 48 h; series mostly up to 57.5 µM; further: nearly all actives have a fitted effect of over 55% in size
Summary of the method: (§2)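 48 h compound exposure at 37 C, 5% CO2; five-point qHTS. ATPlite luminescence readout of cell ATP.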

CAOV3 = assay: as above; details: Gynecologic cancer cell panel viability, ATPlite luminescence, 48 h; series mostly up to 57.5 µM
Summary of the method: as §2

CASKI = assay: as above; details: Gynecologic cancer cell panel viability, ATPlite luminescence, 48 h; series mostly up to 57.5 µM
Summary of the method: as §2

Es-2 = assay: as above; details: Gynecologic cancer cell panel viability, ATPlite luminescence, 48 h; series mostly up to 57.5 µM
Summary of the method: as §2

HeLa = assay: as above; details: Gynecologic cancer cell panel viability, ATPlite luminescence, 48 h; series mostly up to 57.5 µM
Summary of the method: as §2

Hek293T = assay: as above; details: Gynecologic cancer cell panel viability, ATPlite luminescence, 48 h, control line for the selectivity index; series mostly up to 57.5 µM
Summary of the method: as §2

JEG-3 = assay: as above; details: Gynecologic cancer cell panel viability, ATPlite luminescence, 48 h; series mostly up to 57.5 µM
Summary of the method: as §2
On the % scale 0 is the no-effect control and ±100 the full control effect.

C/C=C/C(O)C1OC(=O)CC1Nc1ccc(C(=O)O)cc1 (stereo not drawn)
inactive: max response (HEK293) 4.45% | max response (HaCat) -8.27% | max response (KB-3-1) 8.51% | max response (NIH3T3) 1.46% | Potency (C33A) | Potency (CAOV3) | Potency (CASKI) | Potency (Es-2) | Potency (HeLa) | Potency (Hek293T) | Potency (JEG-3)

C[C@@H]1C[C@@H]([C@@H](O)C(C)(C)O)O[C@H]2C[C@@]3(C)C(=C12)C[C@H](O)[C@H]1[C@@]2(C)CCC(=O)C(C)(C)C2CC[C@@]13C (stereo partly drawn)
inactive: max response (HEK293) 3.48% | max response (HaCat) -11.9% | max response (KB-3-1) 5.24% | max response (NIH3T3) -0.489% | Potency (C33A) | Potency (CAOV3) | Potency (CASKI) | Potency (Es-2) | Potency (HeLa) | Potency (Hek293T) | Potency (JEG-3)

CC12CCC(OC3OC(CO)C(O)C(OC4OC(CO)C(O)C(O)C4O)C3O)CC1CCC1C2CCC2(C)/C(=C3/COC(=O)C3)CCC12O (stereo not drawn)
inactive: max response (HEK293) -1.14% | max response (HaCat) -0.083% | max response (KB-3-1) -0.791% | max response (NIH3T3) 4.18% | Potency (C33A) | Potency (CAOV3) | Potency (CASKI) | Potency (Es-2) | Potency (HeLa) | Potency (Hek293T) | Potency (JEG-3)

CC12CCC3c4ccc(OC5OC(C(=O)O)C(O)C(O)C5O)cc4CCC3C1CCC2O (stereo not drawn)
inactive: max response (HEK293) 3.31% | max response (HaCat) 0.389% | outcome (KB-3-1) | max response (NIH3T3) 3.14% | Potency (C33A) | Potency (CAOV3) | Potency (CASKI) | Potency (Es-2) | Potency (HeLa) | Potency (Hek293T) | Potency (JEG-3)

O=C(/C=C/c1ccc(O)cc1)OC1[C@H](O)CC(O)(C(=O)O)C[C@H]1O (stereo partly drawn)
inactive: max response (HEK293) -1.83% | max response (HaCat) 1.01% | max response (KB-3-1) 2.34% | max response (NIH3T3) -9.08% | Potency (C33A) | Potency (CAOV3) | Potency (CASKI) | Potency (Es-2) | Potency (HeLa) | Potency (Hek293T) | Potency (JEG-3)

CC(C)CC1NC(=O)C2CC3(O)c4ccccc4NC3N2C1=O (stereo not drawn)
inactive: max response (HEK293) 2.06% | max response (HaCat) -17.2% | max response (KB-3-1) 7.2% | max response (NIH3T3) -1.31% | Potency (C33A) | Potency (CAOV3) | Potency (CASKI) | Potency (Es-2) | Potency (HeLa) | Potency (Hek293T) | Potency (JEG-3)

O=C1Nc2ccccc2C(O)(c2ccccc2)C1O (stereo not drawn)
inactive: max response (HEK293) -7.58% | max response (HaCat) -18.6% | max response (KB-3-1) 2.02% | max response (NIH3T3) -2.57% | Potency (C33A) | Potency (CAOV3) | Potency (CASKI) | Potency (Es-2) | Potency (HeLa) | Potency (Hek293T) | Potency (JEG-3)

CCC(=O)O[C@H]1C(C)(C)[C@H]([C@@H](O)C(=O)OC)[C@]2(C)C(=O)[C@@]1(O)[C@H]1O[C@]13C1CC(=O)O[C@@H](c4ccoc4)[C@]1(C)CCC32 (stereo partly drawn)
inactive: max response (HEK293) -1.59% | max response (HaCat) -11.6% | max response (KB-3-1) -4.09% | max response (NIH3T3) -25.4% | Potency (C33A) | Potency (CAOV3) | Potency (CASKI) | Potency (Es-2) | Potency (HeLa) | Potency (Hek293T) | Potency (JEG-3)

[N-]=[N+]=N[C@]1(CO)O[C@@H](n2ccc(=O)[nH]c2=O)[C@@H](O)[C@@H]1O
inactive: max response (HEK293) -4.49% | max response (HaCat) 4.64% | outcome (KB-3-1) | max response (NIH3T3) -4.26% | Potency (C33A) | Potency (CAOV3) | Potency (CASKI) | Potency (Es-2) | Potency (HeLa) | Potency (Hek293T) | Potency (JEG-3)

CC(C)C(=O)OC[C@H]1O[C@H](O[C@H]2O[C@H](CO)[C@@H](O)[C@H](O)[C@H]2O)[C@H](O)[C@@H](O)[C@@H]1O
inactive: max response (HEK293) 3.34% | max response (HaCat) 0.512% | outcome (KB-3-1) | max response (NIH3T3) -1.4% | Potency (C33A) | Potency (CAOV3) | Potency (CASKI) | Potency (Es-2) | Potency (HeLa) | Potency (Hek293T) | Potency (JEG-3)

C=CCC1=C[C@]2(OC)[C@H](C)[C@@H](c3ccc(O)c(OC)c3)O[C@]2(OC)CC1=O
inactive: max response (HEK293) 0.3% | max response (HaCat) 3.92% | max response (KB-3-1) 5.23% | max response (NIH3T3) 0.772% | Potency (C33A) | Potency (CAOV3) | Potency (CASKI) | Potency (Es-2) | Potency (HeLa) | Potency (Hek293T) | Potency (JEG-3)

C[C@@H]1CCC/C=C/[C@H]2CC(=O)C[C@@H]2[C@@H](O)/C=C/C(=O)O1
inactive: max response (HEK293) -12% | max response (HaCat) -12.2% | max response (KB-3-1) 8.18% | max response (NIH3T3) -2.1% | Potency (C33A) | Potency (CAOV3) | Potency (CASKI) | Potency (Es-2) | Potency (HeLa) | Potency (Hek293T) | Potency (JEG-3)

C=C1[C@H](OC(C)=O)[C@H]2[C@@H](OC(C)=O)[C@](C)(OC(C)=O)C[C@]2(OC(C)=O)C(=O)[C@H](C)/C=C/C(C)(C)C(=O)[C@H](OC(=O)C(C)CC)[C@H]1OC(C)=O (stereo partly drawn)
inactive: max response (HEK293) 1.43% | max response (HaCat) -2.99% | outcome (KB-3-1) | max response (NIH3T3) -13.5% | Potency (C33A) | Potency (CAOV3) | Potency (CASKI) | Potency (Es-2) | Potency (HeLa) | Potency (Hek293T) | Potency (JEG-3)
